The campaign covered roughly 580,000 compounds. About 6,100 (1.1%) were called active. Not shown: some 15% with an inconclusive outcome. What follows is part of a selection rich in actives, with near analogues and random picks from the rest. A number with no mark means an inactive call. Calls come from the whole dose curve; as a rule, active = well fitted inhibition curve with a large enough effect; inconclusive = small, poorly fitted or top-dose-only effect, or another doubt; inactive = no such curve, though single readings can be large or run the other way.
% is set by controls: 0 for no effect and ±100 for the full control effect; potency is the fitted concentration of half-maximal effect.

Polyunsaturated fatty acid lipoxygenase ALOX12 (Homo sapiens), sequence (P18054 whole entry, looked up): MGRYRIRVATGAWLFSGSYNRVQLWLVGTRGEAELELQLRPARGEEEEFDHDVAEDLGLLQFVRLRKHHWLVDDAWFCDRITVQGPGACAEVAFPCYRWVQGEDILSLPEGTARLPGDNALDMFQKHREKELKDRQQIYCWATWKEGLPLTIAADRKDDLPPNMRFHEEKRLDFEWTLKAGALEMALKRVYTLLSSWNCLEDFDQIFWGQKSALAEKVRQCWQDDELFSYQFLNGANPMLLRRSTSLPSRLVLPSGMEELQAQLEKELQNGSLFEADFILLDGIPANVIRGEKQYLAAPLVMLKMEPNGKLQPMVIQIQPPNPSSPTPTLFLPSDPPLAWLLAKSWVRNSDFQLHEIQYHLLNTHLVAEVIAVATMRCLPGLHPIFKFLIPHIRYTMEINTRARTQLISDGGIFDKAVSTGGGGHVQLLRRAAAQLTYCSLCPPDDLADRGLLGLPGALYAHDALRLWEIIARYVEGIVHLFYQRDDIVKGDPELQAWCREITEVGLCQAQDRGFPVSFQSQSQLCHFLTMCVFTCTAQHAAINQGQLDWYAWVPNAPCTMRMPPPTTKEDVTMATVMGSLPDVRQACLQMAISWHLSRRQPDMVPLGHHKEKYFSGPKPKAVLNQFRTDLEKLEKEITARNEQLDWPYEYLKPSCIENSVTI

This test concerns the target Polyunsaturated fatty acid lipoxygenase ALOX12 (Homo sapiens) (UniProt P18054). Briefly: Primary qHTS assay for inhibitors of human arachidonate 12S-lipoxygenase (ALOX12): Round 2. The settings on record: purified 12hLO, xylenol orange hydroperoxide absorbance; series mostly up to 108 µM; activity change, negative = inhibition: at the top concentration. An outline of the steps:
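Purified human 12hLO (150 nM final) in 25 mM Hepes, 0.01% Triton X-100, pH 7.0 was preincubated 15 min at room temperature with compound. Then 40 uM arachidonic acid was added, 30 min. Hydroperoxide was read by Fe-XO absorbance ratio 573/405 nm.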
Turning to `N#CCCc1c(O)ccc2ccccc12`, the “activity change, negative = inhibition” value was -2.74%. As for `Cc1cc2nc(/C(C#N)=C\c3ccc(OCc4ccc(F)cc4)cc3)[nH]c2cc1C`, the “activity change, negative = inhibition” value is -13.3%.

For the molecule `CC(=O)Nc1cccc(C(=O)N2CCC3(CC2)NC(=O)N(c2cccc(Cl)c2)N3)c1`, the Potency was 1.41 µM (active).

For the molecule `Fc1ccc(Nc2nc(SCc3ccccc3Cl)nc3ccccc23)cc1`, the “activity change, negative = inhibition” value is -21.5%. Take `Cc1ccc2nc(N3C(=O)C(O)=C(C(=O)c4ccco4)C3c3cccc(O)c3)sc2c1` (configuration not stated): the Potency was 25.1 µM (active).

On to `CCC(=O)Nc1ccc2nc(-c3ccccc3C)oc2c1`, for which the “activity change, negative = inhibition” value is -10.5%. Same read-out and setting: then `CC(C)Oc1ccc(NC(=O)c2ccc(Cl)cc2)cc1`, with 11.9%. For `O=C(Cc1ccc(Cl)cc1)NCc1nnc2ccc(-c3ccc(F)cc3)nn12`, the “activity change, negative = inhibition” value was -6.29%. On to `COc1cc(C(=O)Nc2ccc(C(=O)O)cc2)c2ccccc2n1`, for which the “activity change, negative = inhibition” value is -3.94%. With `CC(C)(C)C1C/C(=C/c2ccco2)C(=O)/C(=C/c2ccco2)C1` (configuration not stated), the Potency was 39.8 µM (active). For `CCC(C)Cn1c(O)cc2nn(-c3nc4ccccc4s3)c(=O)c-2c1C` (configuration not stated), the Potency was 31.6 µM (active). Take `O=C(CSc1nc(-c2ccc(F)cc2)cs1)NC1CCCCC1`: the “activity change, negative = inhibition” value was -28.6%. Still for that read-out and setting: for `CCOC(=O)C(NC(=O)c1ccccc1)(OC(C)C)C(F)(F)F` (configuration not stated) the value was 3.32%; for `Cc1cccnc1CN(C(=O)c1cc(COc2ccccc2)[nH]n1)C(C)C`, 42.5%. Consider `N#Cc1ccccc1Sc1ccccc1C(=O)Nc1ccc2c(c1)CCC2`, for which the Potency was 20 µM (active).

As to `COc1ccc(CCNc2ncnc3c2nnn3Cc2ccccc2)cc1`, the “activity change, negative = inhibition” value is 2.33%. The same measure, in the same setting: then `COc1ccc(N2CCN(c3nc(-c4ccccc4F)nc4ccccc34)CC2)cc1`, with -11.4%. For the molecule `COc1ccc(-n2nnc(C(=O)NCc3ccccc3)c2N)cc1OC`, the “activity change, negative = inhibition” value was -20.9%.

With `O=C(O)c1ccc(Nc2nc(-c3ccc4ccccc4c3)cs2)cc1O`, the Potency is 31.6 µM (active).

Consider `CC1CCN(CCCNC(=O)c2cc(=O)c3ccccc3o2)CC1`, for which the “activity change, negative = inhibition” value is -3.13%. Take `CCOC(=O)c1sc(NC(=O)CSc2nc(C)cc(C(F)(F)F)n2)c(C#N)c1C`: the Potency was 20 µM (active). As to `Cc1cc(/C=N/n2cnnc2)c(C)n1-c1ccc2ncccc2c1`, the “activity change, negative = inhibition” value is -25.8%. On the same count and under the same terms, for `CCCCc1c(C)nc2c(C)cccc2c1SCC(=O)O` the value was 80.1%; for `Cc1nn(CC(O)COc2ccccc2)c(=O)c2ccccc12` (configuration not stated), 10.9%. Turning to `CC(=O)OCC1(COC(C)=O)COCC(COC(C)=O)(COC(C)=O)C1=O`, the “activity change, negative = inhibition” value was -3.57%. Same read-out and setting: then `O=CN1CCN(C(=O)CCC(=O)O)CC1`, with 1.54%; and `CCOC(=O)c1ccc(Nc2c(C(=O)OCC)cnc3ccc(OCC)cc23)cc1`, with -26.7%; and `O=c1cc2nc(-c3ccccc3)nc(SCCOc3ccc(Cl)cc3)n2[nH]1`, with 0%. `COc1ccc(-c2cn(-c3ccc(C)cc3)c(=O)n2CC(=O)Nc2ccc(OC)c(OC)c2)cc1`: the “activity change, negative = inhibition” value was -3.1%. The same measure, in the same setting: for `CC(C)c1noc(C(C)Sc2nc(C3CC3)nc3ccccc23)n1` (configuration not stated) the value was 7.22%; for `Cc1ccc(Cl)c(OC(C)C(=O)NN)c1` (configuration not stated), 10.7%.

As to `CCCn1c(SCC(=O)N2CCc3ccccc32)nnc1-c1ccncc1`, the “activity change, negative = inhibition” value is -1.43%. As for `O=C(NCCc1nc2ccccc2[nH]1)c1ccc(N2CCCN(Cc3cccc(F)c3)C2=O)cc1`, the “activity change, negative = inhibition” value is 5.35%. For the molecule `CCOC(=O)N1CCN(C(=O)c2ccc(N3C(=O)CCS3(=O)=O)cc2)CC1`, the “activity change, negative = inhibition” value was 29.3%. Same read-out and setting: then `Cc1cccc(NCC(=O)Nc2cc(Cl)ccc2-n2cncn2)c1C`, with 10.3%; and `O=C(NC1CCCC1)c1csc(C(O)c2cccc(Cl)c2)n1` (configuration not stated), with -9.02%. In the case of `CSc1ccc(/C=N/Nc2c(Cl)cc(Cl)cc2Cl)cc1`, the Potency was 4.47 µM (active). Take `CC(C)N(C(=O)Cn1c(CN2CCOCC2)nc2ccccc21)c1ccccc1`: the “activity change, negative = inhibition” value is 11.2%. The same measure, in the same setting: then `CN(Cc1ccc(F)cc1F)C(=O)COc1ccc2ccc(=O)oc2c1`, with -53.2%. Regarding `CC1(C)CC(=O)C/C(=N/NC(=O)c2ccc(NC(=O)C3CC3)cc2)C1`, the “activity change, negative = inhibition” value is -1.6%. Regarding `O=C(Nc1ccc(F)c(F)c1)c1nc2ccccc2nc1N1CCOCC1`, the “activity change, negative = inhibition” value is -46.7%. Regarding `O=C(Cc1ccc(F)cc1)N1CCC(n2cc(-c3nc(-c4ccccc4)no3)nn2)CC1`, the “activity change, negative = inhibition” value was 2.49%.

Take `c1ccc2c(c1)C(=NC1CCCCC1)NC2=NC1CCCCC1`: the Potency was 31.6 µM (active). Turning to `Cc1ccc(-c2nnc3c4ccccc4c(C)nn23)cc1NC(=O)c1cccc(Br)c1`, the “activity change, negative = inhibition” value was 0%. On the same count and under the same terms, for `CCCCc1ccc(Nc2nnc(SCC(=O)NC(C)C)s2)cc1` the value was 3.41%; for `CCOC(=O)/C=C/c1ccc(C(F)(F)F)cc1S(=O)(=O)NC(C)(C)C`, -28.5%; for `Cn1cc(CN2CCOC[C@H](Oc3ccc(S(C)(=O)=O)cc3)C2)c2ccccc21`, -0.899% [at 176 µM]. Take `O=C(NC(=S)Nc1ccccc1C(=O)O)c1ccc(-c2ccc(Br)cc2)o1`: the Potency was 10 µM (active).

`CCOC(=O)C1=C(NC(=S)NC(=O)c2ccccc2)c2ccccc2CC1(C)C`: the Potency is 22.4 µM (active). Take `CCOC(=O)c1c(S(=O)(=O)N2CCCC(C(=O)NCc3cccc(C)c3)C2)c(C)n(C)c1C` (configuration not stated): the “activity change, negative = inhibition” value was -21.3%. Take `CC(C)c1nnc(CN2CCOc3c(O)cc(-c4cccc(Cl)c4)cc3C2)o1`: the “activity change, negative = inhibition” value was 4.28%. `CCc1c(C)sc(NC(=O)c2cccs2)c1C(N)=O`: the Potency was 20 µM (active).

These data come from PubChem BioAssay AID1671190 (National Center for Advancing Translational Sciences (NCATS), 2021).
